High-throughput results from PubChem BioAssay.
15-hLO-2 inh = qHTS Assay for Inhibitors of 15-hLO-2 (15-human lipoxygenase 2). Polyunsaturated fatty acid lipoxygenase ALOX15B (Homo sapiens), O15296. Potency, µM (top dose mostly 57.1 µM), inactives show top-dose activity change, negative = inhibition, most hits filed as inhibitors. hit rate 0.56% among 110,000. purified 15hLO-2, xylenol orange hydroperoxide absorbance; also: potency is read from the fitted curve at half-maximal effect; nearly all actives have a fitted effect of over 60% in size
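Read-out: hydroperoxide product oxidises ferrous iron, measured as xylenol orange complex via the 573-to-405 nm absorbance ratio after 30 min. Reaction: 50 nM enzyme, 15 min compound preincubation, 45 uM arachidonic acid, 90 min RT, Hepes pH 7.5 with Triton X-100.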
IMPase cell inh = qHTS Assay for Identifying the Cell-Membrane Permeable IMPase Inhibitors; Inositol monophosphatase 1 (Rattus norvegicus), P97697; CHO-M1 cells, IP1 accumulation, HTRF TR-FRET ratio; inhibition (IP1 accumulation), % at 46.1 µM; 120,000 tested, under 10 active; AID 901, 2007; active = well fitted curve in the direction sought with a large enough effect in the signal ratio, not every such curve was filed as active; inconclusive = small, poorly fitted or top-dose-only effect, or a change in a side signal; inactive = no such curve, though single readings can be large or run the other way; the % refers to the signal ratio;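 also: cells stimulated with carbachol in lithium chloride buffer; plate controls were DMSO basal wells for no effect and reference inhibitor wells for full effect; higher means more IMPase inhibition seen as more IP1 and lower FRET ratio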
Target sequence (P97697 whole entry, looked up): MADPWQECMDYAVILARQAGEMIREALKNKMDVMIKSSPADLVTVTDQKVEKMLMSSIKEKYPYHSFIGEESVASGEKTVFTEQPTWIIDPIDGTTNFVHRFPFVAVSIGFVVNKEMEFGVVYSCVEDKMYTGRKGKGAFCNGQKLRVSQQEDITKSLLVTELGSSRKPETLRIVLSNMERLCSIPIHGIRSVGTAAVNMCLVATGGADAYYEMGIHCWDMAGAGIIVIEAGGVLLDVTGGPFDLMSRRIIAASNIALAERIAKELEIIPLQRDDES
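Elevated IP1 in lysates lowers TR-FRET signal (665/620 ratio and 620 channel reported). Cells were CHO-M1, given carbachol (50 uM as added) plus 50mM LiCl, pH 7.4, 30 min, 37C; compounds titrated up to 46 uM; AC50 by Hill equation.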
ALOX12 inhib = qHTS Assay for Inhibitors of 12-hLO (12-human lipoxygenase); hit rate 0.12% among 150,000; AID 1452, 2008; Potency, µM (top dose mostly 57.1 µM), for the others: at the highest dose activity change, negative = inhibition, actives largely listed as inhibitors; Polyunsaturated fatty acid lipoxygenase ALOX12 (Homo sapiens), P18054; purified 12-hLO, xylenol orange hydroperoxide absorbance; also: potency is read from the fitted curve at half-maximal effect; nearly all actives have a fitted effect of over 55% in size
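Lipoxygenase turnover measured by absorbance at 573 and 405 nm after Fe-XO development. Human 12hLO 150 nM, arachidonate 40 uM, pH 7.0 Hepes buffer with detergent; 15 min compound preincubation, 30 min reaction.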
IMPase Li cell = qHTS Assay for Identifying the Cell-Membrane Permeable IMPase Inhibitors: Potentiation with Lithium. CHO-M1 cells, IP1 TR-FRET (IP-One), carbachol + lithium. Potency, µM (highest dose often 59.4 µM), for inactives: top-dose activity, negative = IMPase inhibition, usual class: inhibitors. hit rate 0.35% among 210,000. AID 1457, 2008;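 also: IP1 builds up when IMPase is blocked and the TR-FRET signal falls; potency is read from the fitted curve at half-maximal effect; plate controls were basal vehicle for no effect and high inhibitor control for full effect; nearly all actives have a fitted effect of over 50% in size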
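Lithium-sensitised IP1 accumulation assay; M1-expressing CHO cells treated 30 min at 37C with compound. Competitive antibody detection by time-resolved FRET followed a 10 min room-temperature lysis step.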
The depositor's hits bear a star; ? = inconclusive; nt = no result shown; ! = a repeat was not active; [ ] = dose if it differs, or a comment. This is one part of a sample in which hits are shown more often than they occur. Unless noted, calls follow the shape of the dose curve; as a rule, active = well fitted curve in the direction sought with a large enough effect; inconclusive = small, poorly fitted or top-dose-only effect, or another doubt; inactive = no such curve, though single readings can be large; an effect the other way counts as inactive or inconclusive. Unless noted, % is scaled to controls: 0 for no effect and ±100 for the full control effect.

SMILES	15-hLO-2 inh	IMPase cell inh	ALOX12 inhib	IMPase Li cell
COc1cc2c(-c3ccc(O)cc3)nc3c(c(C)nn3-c3ccccc3)c2cc1OC	nt	nt	-3.9%	10.1%
COc1ccccc1C1CN(c2ccc(F)cc2F)N=C1c1cccs1 (centres undefined)	-5.6%	-26.2	-17.3%	14.1µM*
O=C(Cn1cnc2c(cnn2-c2ccc(Cl)cc2)c1=O)NCCc1ccccc1	4.7%	0.2	-2.1%	12.6µM*
Cc1ccc(-n2nc3c(=S)[nH]nc(C)c3c2C)cc1	-9.7%	?	-1.4%	4.47µM*
CC1=C(C(=O)c2ccccc2)C(c2cn(-c3ccccc3)nc2-c2ccc(Cl)cc2)NC(=S)N1 (centres undefined)	7.94µM*	5.1	15.8µM*	nt
CC(=O)Cn1ncc(Br)c(Br)c1=O	nt	nt	nt	-20.8%
O=C(Cn1cnc2sc(-c3ccccc3)cc2c1=O)NCCc1ccccc1	-3.5%	-5.7	-2.0%	28.2µM*
COc1ccc(N2C(=O)CC(Sc3nnc(-c4ccccc4)o3)C2=O)cc1 (centres undefined)	-23.1%	?	-10.3%	8.91µM*
COC(=O)c1cc2c(C)cc3ccc(C)cn3c-2c1C(=O)OC	-5.2%	-26.2	-6.8%	10µM*
COc1ccc(CNC(=O)COC(=O)c2cc(-c3ccc(Cl)s3)nc3ccccc23)cc1	-17.6%	-4.3	-8.3%	10µM*
N=C1C(c2nc3ccccc3c(=O)[nH]2)=C(O)CN1CCc1ccccc1	0.8%	-3.4	-0.4%	11.2µM*
O=C1OCCC1Sc1ncnc2sc3c(c12)CCC3 (centres undefined)	nt	-14.3	4.0%	-3.2%
Clc1ccc(N2CCN(c3ncnc4c3oc3ccccc34)CC2)cc1	-7.0%	-22.3	0.8%	10µM*
O=C(O)CCC/C=C\C[C@H]1C(=O)C[C@@H](O)[C@@H]1/C=C/[C@@H](O)CCc1ccccc1	nt	nt	-2.6%	-8.1%
C=C1CCO[C@@]2([C@H](O)[C@@](C)(O)CO)NC(=O)[C@]1(O)NC2=O	0.5%[11.4 µM]	nt	0.0%[11.4 µM]	-13.1%
N#Cc1cc(O)c(-n2nnc3ccccc32)cc1C#N	nt	nt	nt	-1.5%
CCOc1cccc(C2C(C(=O)c3ccc(C)o3)=C(O)C(=O)N2c2nccs2)c1 (centres undefined)	-23.4%	?	?	nt
CC(C)(C)NC(=S)Nc1ccc(Nc2ccccc2)cc1	15.8µM*	4.9	?	6.4%[38.3 µM]
N#CCCn1c(=O)c(-c2ccc(F)cc2)nc2cnc(OCc3ccccc3)nc21	2.7%	nt	nt	-15.1%
Cc1[nH]c(C)c(CN(C)C)c1CN(C)C	2.7%[11.4 µM]	nt	0.3%[11.4 µM]	-12.5%
COc1cc2c(cc1OC)[C@H](C)N(CC1C(=O)O[C@@H]3C[C@@]4(C)CCC[C@H](C)[C@@]45OC5[C@H]13)CC2 (some centres undefined)	nt	nt	nt	18.6%
Cc1ccc(NC(=S)/N=C(\N)Nc2nc(C)c3ccccc3n2)cc1C	nt	-2.9	5.62µM*	?
COc1ccc(N2CSC3=C(C#N)C(c4cc(OC)c(OC)cc4OC)CC(=O)N3C2)c(OC)c1 (centres undefined)	?	-3.4	-13.8%	12.0%[38.3 µM]
CCOc1ccc(C(=O)NC(=S)Nc2ccc(NC(=O)CC)cc2)cc1[N+](=O)[O-]	nt	nt	-18.0%	2.6%
COc1cccc(CNC(=O)C2CCC(CNc3nc(=S)[nH]c4ccccc34)CC2)c1 (centres undefined)	nt	nt	nt	10µM*
SMILES	15-hLO-2 inh	IMPase cell inh	ALOX12 inhib	IMPase Li cell
COCC(=O)Nc1ccccc1C(=O)Nc1ccc(OC)cc1	10.2%	3.6	0.3%	31.6µM*
Cc1cccc(C)c1NC(=O)CN1C(=O)S/C(=C\c2cccn2-c2cccc(C(=O)O)c2)C1=O	?	-11.7	-8.1%	-10.7%[38.3 µM]
CSc1cnn(Cc2ccccc2)c(=O)c1SCc1ccccc1	nt	nt	-1.1%	15.6%
COCCOC(=O)C1=C(C)N(c2ccccc2)C(=O)NC1c1cccc([N+](=O)[O-])c1 (centres undefined)	nt	3.8	1.3%	3.0%
CC(C)=CC[C@@H](O)C1=CC(=O)c2c(O)ccc(O)c2C1=O	nt	nt	nt	97.6%
COCCCC/C(=N\OCCN)c1ccc(C(F)(F)F)cc1	nt	nt	-1.4%	10µM*!
Cc1ccc(-c2ccc(/C=C3\C(=O)ON=C3c3ccccc3)o2)c([N+](=O)[O-])c1	3.98µM*	2.5	-7.9%	20.6%[38.3 µM]
Nc1ccc(N2CCCCCC2)cc1	12.6µM*	3.9	-25.7%	65.7%[38.3 µM]
NC1=C2NC=N[C@@H]2N(C/C=C\c2ccccc2)C=N1	1.9%[11.4 µM]	nt	5.6%[11.4 µM]	-8.8%
COc1cccc(Cn2nnc(C(=O)Nc3ccc(C)cc3)c2N)c1	-1.1%	2.1	5.0%	?
COc1ccc2c(c1)[N+](=O)C(/C(C)=N/NC(N)=S)=C(C)[N+]2=O	nt	nt	nt	-1.0%
CSc1cnn(-c2ccccc2)c(=O)c1SC	1.5%	?	-5.5%	11.2µM*
[ClH+][Cu][ClH+].[Cu].[OH2+]c1ccc2ccccc2c1CN1CCCCC1.[OH2+]c1ccc2ccccc2c1CN1CCCCC1	nt	nt	nt	-11.1%
N#CC(=C=[N-])C1=C(C#N)C(c2ccccc2F)C([n+]2ccccc2)C(O)(C2CC2)N1 (centres undefined)	-7.8%	?	-6.5%	12.6µM*
N=C1C(c2nc3ccccc3c(=O)[nH]2)=C(O)CN1CCO	7.7%	-0.7	-3.4%	7.0%[38.3 µM]
COC(=O)c1ccc2c(c1)C(C)(C)C(/C=C/c1ccc(OC)c(OC)c1OC)=[N+]2C	12.6µM*	8.5	?	8.6%[38.3 µM]
Nc1ccc(-c2nc3ccc(-c4nc5ccc(N)cc5[nH]4)cc3[nH]2)cc1	14.6%[0.0915 µM]	?	0.3%[0.00818 µM]	10µM*!
CCOC(=O)N1CCN(c2c(F)cc3[nH]c(=S)[nH]c3c2Br)CC1	12.6µM*	2.5	?	22.3%[38.3 µM]
Cc1ccc(N2CSC3=C(C#N)C(c4cccs4)CC(=O)N3C2)cc1 (centres undefined)	12.6µM*	-9.8	-17.3%	-29.0%[38.3 µM]
CCNc1ncc2ncc(=O)n(C3CC3)c2n1	19.9%	nt	nt	-15.0%
COc1ccc(Cl)cc1-c1n[nH]c(=S)o1	1.3%	?	0.0%	6.31µM*
CCOc1ccc(CCNC(=O)c2ccc(Nc3nc4ccccc4n4nnnc34)cc2)cc1OCC	nt	7.5	nt	nt
